Experimental data from PubChem BioAssay AID1159580 (chemical genetic matrix, 2015).
Where “and” joins values, the source holds several entries; their conditions need not be identical. Equal entries are not always repeated. Out of some 5,500 compounds screened, about 2,000 (36%) were called active. Another 18% or so got no clear call; they are omitted. Cut-off read from the data, not from the text of the source: active = normalized growth mostly below about 0.91 (no sharp cut-off); inconclusive = no clear call, values can overlap the other calls; inactive = mostly above about 0.92. The list shows a part of the results.

Test: chemical genetic growth profiling, strain panel (AID 1159580);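 note: tested at 20 µM; growth read once vehicle control cultures reached saturation at 30 °C; 1 = growth at the plate median or of vehicle wells; lower values mean less growth of the strain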
Conditions: growth OD

Measured: normalized growth

NNCc1cccc(O)c1
inactive: S. cerevisiae deletion strains, locus YAL013W, strain DEP1, active compounds read low 0.994 | S. cerevisiae deletion strains, locus YAL040C, strain CLN3, active compounds read low 1.08 | S. cerevisiae deletion strains, locus YBR021W, strain FUR4, active compounds read low 1.07 | S. cerevisiae deletion strains, locus YBR229C, strain ROT2, active compounds read low 1 | S. cerevisiae deletion strains, locus YCL029C, strain bik1, active compounds read low 0.988 | S. cerevisiae deletion strains, locus YCL061C, strain MRC1 (second series), active compounds read low 0.984 | S. cerevisiae deletion strains, locus YDL035C, strain GPR1, active compounds read low 0.969 | S. cerevisiae deletion strains, locus YDL074C, strain BRE1, active compounds read low 0.98 | S. cerevisiae deletion strains, locus YDL101C, strain DUN1, active compounds read low 0.994 | S. cerevisiae deletion strains, locus YDL134C, strain PPH21, active compounds read low 0.994 | S. cerevisiae deletion strains, locus YDL192W, strain arf1, active compounds read low 1 | S. cerevisiae deletion strains, locus YDR101C, strain arx1, active compounds read low 0.989 | S. cerevisiae deletion strains, locus YDR150W, strain NUM1, active compounds read low 0.987 and 0.976 | S. cerevisiae deletion strains, locus YDR162C, strain NBP2, active compounds read low 0.987 | S. cerevisiae deletion strains, locus YDR318W, strain mcm21, active compounds read low 1 | S. cerevisiae deletion strains, locus YDR363W, strain ESC2, active compounds read low 1.01 | S. cerevisiae deletion strains, locus YDR388W, active compounds read low 1.01 | S. cerevisiae deletion strains, locus YDR502C, strain sam2, active compounds read low 0.996 | S. cerevisiae deletion strains, locus YEL061C, strain CIN8, active compounds read low 1 | S. cerevisiae deletion strains, locus YER002W, strain NOP16, active compounds read low 0.995 | S. cerevisiae deletion strains, locus YER110C, active compounds read low 0.968 | S. cerevisiae deletion strains, locus YER155C, strain BEM2, active compounds read low 1 | S. cerevisiae deletion strains, locus YER167W, strain BCK2, active compounds read low 0.99 | S. cerevisiae deletion strains, locus YGL078C, strain dbp3, active compounds read low 0.99 | S. cerevisiae deletion strains, locus YGL086W, strain mad1, active compounds read low 0.984 | S. cerevisiae deletion strains, locus YGL248W, strain PDE1, active compounds read low 0.996 | S. cerevisiae deletion strains, locus YGR078C, strain PAC10, active compounds read low 1 | S. cerevisiae deletion strains, locus YGR135W, strain pre9, active compounds read low 1.02 | S. cerevisiae deletion strains, locus YGR229C, strain SMI1, active compounds read low 1.01 | S. cerevisiae deletion strains, locus YGR252W, strain gcn5, active compounds read low 0.992 | S. cerevisiae deletion strains, locus YHR030C, strain SLT2, active compounds read low 0.994 | S. cerevisiae deletion strains, locus YHR079C, strain IRE1 (second series), active compounds read low 0.987 | S. cerevisiae deletion strains, locus YHR094C, strain hxt1, active compounds read low 0.99 | S. cerevisiae deletion strains, locus YHR129C, strain ARP1, active compounds read low 0.993 | S. cerevisiae deletion strains, locus YHR200W, strain rpn10, active compounds read low 0.986 | S. cerevisiae deletion strains, locus YIL066C, strain RNR3, active compounds read low 0.99 | S. cerevisiae deletion strains, locus YIL073C, strain SPO22, active compounds read low 0.92 | S. cerevisiae deletion strains, locus YIL125W, strain kgd1, active compounds read low 0.971 | S. cerevisiae deletion strains, locus YIR030C, strain dcg1, active compounds read low 0.989 | S. cerevisiae deletion strains, locus YJL095W, strain BCK1, active compounds read low 1.01 | S. cerevisiae deletion strains, locus YJL134W, strain LCB3, active compounds read low 0.987 | S. cerevisiae deletion strains, locus YJL168C, strain set2, active compounds read low 0.981 | S. cerevisiae deletion strains, locus YJL187C, strain SWE1 (second series), active compounds read low 0.991 | S. cerevisiae deletion strains, locus YJR043C, strain POL32, active compounds read low 0.974 | S. cerevisiae deletion strains, locus YJR075W, strain HOC1, active compounds read low 0.99 | S. cerevisiae deletion strains, locus YKL009W, strain mrt4, active compounds read low 0.966 | S. cerevisiae deletion strains, locus YKL068W, active compounds read low 0.98 | S. cerevisiae deletion strains, locus YKL085W, strain MDH1 (second series), active compounds read low 0.991 | S. cerevisiae deletion strains, locus YKL085W, strain MDH1, active compounds read low 0.991 | S. cerevisiae deletion strains, locus YKL190W, strain CNB1, active compounds read low 1 | S. cerevisiae deletion strains, locus YKR001C, strain vps1, active compounds read low 1 | S. cerevisiae deletion strains, locus YLR039C, strain RIC1, active compounds read low 0.928 | S. cerevisiae deletion strains, locus YLR058C, strain SHM2, active compounds read low 0.994 | S. cerevisiae deletion strains, locus YLR102C, strain apc9, active compounds read low 0.982 | S. cerevisiae deletion strains, locus YLR262C, strain YPT6, active compounds read low 0.892 | S. cerevisiae deletion strains, locus YLR268W, strain sec22, active compounds read low 1.01 | S. cerevisiae deletion strains, locus YLR330W, strain CHS5, active compounds read low 0.987 | S. cerevisiae deletion strains, locus YLR342W, strain FKS1 (second series), active compounds read low 0.965 | S. cerevisiae deletion strains, locus YLR371W, strain rom2, active compounds read low 0.967 | S. cerevisiae deletion strains, locus YLR418C, strain cdc73, active compounds read low 1.03 | S. cerevisiae deletion strains, locus YML016C, strain PPZ1, active compounds read low 0.993 | S. cerevisiae deletion strains, locus YML032C, strain rad52, active compounds read low 0.974 | S. cerevisiae deletion strains, locus YML124C, strain tub3, active compounds read low 0.999 | S. cerevisiae deletion strains, locus YMR078C, strain ctf18, active compounds read low 1 | S. cerevisiae deletion strains, locus YMR223W, strain ubp8, active compounds read low 0.988 | S. cerevisiae deletion strains, locus YMR263W, strain SAP30, active compounds read low 1 | S. cerevisiae deletion strains, locus YMR307W, strain GAS1, active compounds read low 1.01 | S. cerevisiae deletion strains, locus YNL067W, strain RPL9B, active compounds read low 0.994 | S. cerevisiae deletion strains, locus YNL128W, strain TEP1, active compounds read low 1.01 and 0.986 | S. cerevisiae deletion strains, locus YNL153C, strain GIM3, active compounds read low 1.02 and 1.01 | S. cerevisiae deletion strains, locus YNL175C, strain NOP13, active compounds read low 0.994 | S. cerevisiae deletion strains, locus YNL197C, strain WHI3, active compounds read low 1.01 | S. cerevisiae deletion strains, locus YNL224C, strain SQS1, active compounds read low 0.987 | S. cerevisiae deletion strains, locus YNL233W, strain BNI4, active compounds read low 1.01 | S. cerevisiae deletion strains, locus YNL250W, strain rad50, active compounds read low 0.969 | S. cerevisiae deletion strains, locus YNL271C, strain bni1, active compounds read low 0.98 | S. cerevisiae deletion strains, locus YNL298W, strain CLA4, active compounds read low 1 | S. cerevisiae deletion strains, locus YNL307C, strain MCK1, active compounds read low 0.997 | S. cerevisiae deletion strains, locus YNL322C, strain KRE1, active compounds read low 0.991 and 0.996 | S. cerevisiae deletion strains, locus YNR052C, strain pop2, active compounds read low 0.981 | S. cerevisiae deletion strains, locus YOL006C, strain TOP1, active compounds read low 0.996 | S. cerevisiae deletion strains, locus YOL012C, strain htz1 0.847 | S. cerevisiae deletion strains, locus YOL147C, strain pex11, active compounds read low 1 | S. cerevisiae deletion strains, locus YOR061W, strain CKA2, active compounds read low 0.993 | S. cerevisiae deletion strains, locus YOR069W, strain VPS5, active compounds read low 1 | S. cerevisiae deletion strains, locus YOR083W, strain WHI5 (second series), active compounds read low 0.953 | S. cerevisiae deletion strains, locus YOR136W, strain idh2, active compounds read low 0.994 | S. cerevisiae deletion strains, locus YOR144C, strain elg1, active compounds read low 0.994 | S. cerevisiae deletion strains, locus YOR184W, strain ser1, active compounds read low 0.974 | S. cerevisiae deletion strains, locus YOR316C, strain cot1, active compounds read low 0.994 | S. cerevisiae deletion strains, locus YPL055C, strain LGE1, active compounds read low 1 | S. cerevisiae deletion strains, locus YPL241C, strain CIN2, active compounds read low 0.967 | S. cerevisiae deletion strains, locus YPR119W, strain clb2, active compounds read low 0.998 | S. cerevisiae deletion strains, locus YPR141C, strain kar3, active compounds read low 0.998 | S. cerevisiae deletion strains, locus YPR163C, strain tif3, active compounds read low 1 | S. cerevisiae deletion strains, locus YPR167C, strain met16, active compounds read low 0.999 | S. cerevisiae deletion strains, strain wtn01, active compounds read low 0.994 | S. cerevisiae strains, strain wild type, active compounds read low 0.994
